Laboratory results: the supplement of paper PMC13380429

How the values were obtained:
[1] = tested on: Vero E6 infected with SARS-CoV-2; test: morphology score (similarity to uninfected cells); higher = more like uninfected cells; conditions: 24 h
[2] = tested on: Vero E6 infected with SARS-CoV-2; test: SARS-CoV-2 infection rate relative to infected DMSO; higher = more infection, active = 60 or less; conditions: 24 h

Row | Structure (SMILES) | morphology score [1] | SARS-CoV-2 infection rate [2]
1 | C[C@H](Cn1cnc2c(N)ncnc21)OCP(=O)(O)O [tenofovir] (10 µM) | -0.0359 | 105% (inactive)
2 | CCc1cnc(N2CCC(c3nc(COc4ccc(-n5cnnn5)cc4)cs3)CC2)nc1 (10 µM) | 0.0438 | 97% (inactive)
3 | Clc1ccc(N2CCN(Cc3c[nH]c4ncccc34)CC2)cc1 (10 µM) | -0.0196 | 108% (inactive)
4 | C1COC(NC(C2CC2)C2CC2)=N1 [rilmenidine] (10 µM) | -0.0313 | 99.5% (inactive)
5 | COC(=O)c1ccc(N2CCN(C)CC2)c(NC(=O)c2cccc(OC)c2)c1 (10 µM) | 0.142 | 105% (inactive)
6 | Cn1c(NCCN(CCO)CCCc2ccc([N+](=O)[O-])cc2)cc(=O)n(C)c1=O [nifekalant] (10 µM) | -0.0636 | 120% (inactive)
7 | CC[C@]1(O)C[C@@H]2CN(CCc3c([nH]c4ccccc34)[C@@](C(=O)OC)(c3cc4c(cc3OC)N(C)[C@H]3[C@@](O)(C(=O)OC)[C@H](OC(C)=O)[C@]5(CC)C=CCN6CC[C@]43[C@@H]65)C2)C1 [Vinblastine (sulfate)] (0.833333 µM) | -0.0326 | 102% (inactive)
8 | CC(C)C[C@@H](N)C1(c2ccc(Cl)cc2)CCC1 (10 µM) | -0.0886 | 116% (inactive)
9 | Oc1ccc([C@H]2COc3cc(O)ccc3C2)cc1 [equol] (10 µM) | -0.116 | 114% (inactive)
10 | CCOCCn1c(N2CCCN(C)CC2)nc2ccccc21 [emedastine] (10 µM) | 0.137 | 100% (inactive)
11 | CCc1nn(CCO)c(CC)c1Oc1cc(C#N)cc(C#N)c1 [lersivirine] (10 µM) | 0.162 | 97% (inactive)
12 | Cc1ccccc1-n1c(CF)nc2ccc(N)cc2c1=O [afloqualone] (10 µM) | 0.166 | 96% (inactive)
13 | CC(C)NCC(O)c1ccccc1Cl (stereo unspecified) [clorprenaline] (10 µM) | 0.125 | 96.5% (inactive)
14 | OC(CNCC(O)C1CCc2cc(F)ccc2O1)C1CCc2cc(F)ccc2O1 (stereo unspecified) [nebivolol] (10 µM) | 0.0502 | 108% (inactive)
15 | O=C(Nc1cc(Cl)cc(Cl)c1O)c1c(O)c(Cl)cc(Cl)c1Cl [oxyclozanide] (10 µM) | 0.0306 | 113% (inactive)
16 | COC(=O)C1=C(C)NC(C)=C(C(=O)OC2CCCN(Cc3ccccc3)C2)C1c1cccc([N+](=O)[O-])c1 (stereo unspecified) [benidipine] (10 µM) | 0.0303 | 102% (inactive)
17 | O=C1c2ccccc2C(Cc2ccnc(F)c2)(Cc2ccnc(F)c2)c2ccccc21 (10 µM) | -0.17 | 113% (inactive)
18 | COc1ccccc1OCC(O)CNC(C)C (stereo unspecified) [moprolol] (10 µM) | 0.0947 | 100% (inactive)
19 | CCN1C[C@H](C)n2c(c(O)c3c(=O)n(Cc4ccc(F)c(Cl)c4)nc(C(=O)NC)c32)C1=O (10 µM) | 0.0188 | 97.5% (inactive)
20 | Nc1ccc(S(=O)(=O)Nc2ccnn2-c2ccccc2)cc1 [sulfaphenazole] (10 µM) | 0.178 | 99.5% (inactive)
21 | c1cc(Nc2cc(C3CC3)n[nH]2)nc(Nc2ccc3[nH]cnc3c2)n1 (0.833333 µM) | -0.282 | 110% (inactive)
22 | O=C(O)C[CH2][Ge](=[O])[O][Ge](=[O])[CH2]CC(=O)O [propagermanium] (10 µM) | 0.128 | 94% (inactive)
23 | COc1ccc2cc(-c3nc(-c4ccc([S+](C)[O-])cc4)[nH]c3-c3ccncc3)ccc2c1 (stereo unspecified) [tie2-kinase-inhibitor] (10 µM) | 0.619 | 72.5% (inactive)
24 | CCCCCCCCCCCCCCCC[N+](C)(C)CCN(Cc1ccc(OC)cc1)c1ncccn1 [thonzonium] (10 µM) | -0.372 | 122% (inactive)
25 | CO[C@H]1CC[C@H](N(c2cc(C3=CCCCC3)sc2C(=O)O)C(=O)[C@H]2CC[C@H](C)CC2)CC1 (10 µM) | 0.155 | 83% (inactive)
26 | C[N+](C)(C)CC[N+]1(C)Cc2c(Cl)c(Cl)c(Cl)c(Cl)c2C1 [chlorisondamine-diiodide] (10 µM) | 0.224 | 90.5% (inactive)
27 | CNCCc1ccc(O)c(O)c1 [deoxyepinephrine] (10 µM) | 0.0423 | 106% (inactive)
28 | Nc1cc(C(F)(F)F)c(-c2cc(N3CCOCC3)nc(N3CCOCC3)n2)cn1 [buparlisib] (10 µM) | -0.0939 | 103% (inactive)
